# According to PubChem BioAssay AID1159580 (chemical genetic matrix, 2015):
# The campaign covered roughly 5,500 compounds. About 2,000 (36%) were called active. Inconclusive results (about 18%) are left out. This is one part of the list. A number with no mark means an inactive call. Cut-off read from the data, not from the text of the source: active = normalized growth mostly below about 0.91 (no sharp cut-off); inconclusive = no clear call, values can overlap the other calls; inactive = mostly above about 0.92.
# Assay: chemical genetic growth profiling, strain panel (AID 1159580);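 note: tested at 20 µM; growth read once vehicle control cultures reached saturation at 30 °C; 1 = growth at the plate median or of vehicle wells; lower values mean less growth of the strain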
# Conditions: S. cerevisiae deletion strains, growth OD
# [1] = locus YDL101C, strain DUN1, hits give low values
# [2] = locus YHR030C, strain SLT2, hits give low values
structure (smiles),measurement,setting,value
O=S(=O)(Oc1ccc(-c2csnn2)cc1)c1ccccc1Cl,normalized growth,"locus YAR019C, strain CDC15, hits give low values",0.965
same,normalized growth,"locus YBL105C, strain PKC1, hits give low values",0.98
same,normalized growth,"locus YBR135W, strain CKS1, hits give low values",0.966
same,normalized growth,"locus YBR136W, strain MEC1, hits give low values",0.963
same,normalized growth,"locus YBR160W, strain CDC28, hits give low values",0.971
same,normalized growth,"locus YDL017W, strain CDC7, hits give low values",0.974
same,normalized growth,"locus YDL028C, strain MPS1, hits give low values",0.968
same,normalized growth,[1],0.956
same,normalized growth,"locus YDL108W, strain KIN28, hits give low values",0.967
same,normalized growth,"locus YDL132W, strain cdc53, hits give low values",0.971
same,normalized growth,"locus YDL214C, strain PRR2, hits give low values",0.939
same,normalized growth,"locus YDR052C, strain DBF4, hits give low values",0.978
same,normalized growth,"locus YDR054C, strain cdc34, hits give low values",0.979
same,normalized growth,"locus YDR226W, strain ADK1, hits give low values",0.969
same,normalized growth,"locus YDR477W, strain SNF1, hits give low values",0.94
same,normalized growth,"locus YER123W, strain YCK3, hits give low values",0.915
same,normalized growth,"locus YER133W, strain GLC7, hits give low values",0.939
same,normalized growth,"locus YFL009W, strain cdc4, hits give low values",0.973
same,normalized growth,"locus YFL029C, strain CAK1, hits give low values",0.963
same,normalized growth,"locus YFR003C, strain YPI1, hits give low values",0.972
same,normalized growth,"locus YFR019W, strain FAB1, hits give low values",0.913
same,normalized growth,"locus YFR028C, strain CDC14, hits give low values",0.957
same,normalized growth,"locus YGR040W, strain KSS1, hits give low values",0.934
same,normalized growth,"locus YGR052W, strain FMP48, hits give low values",0.969
same,normalized growth,"locus YGR092W, strain DBF2, hits give low values",0.935
same,normalized growth,[2],0.907
same,normalized growth,"locus YHR079C, strain IRE1, hits give low values",0.929
same,normalized growth,"locus YHR082C, strain KSP1, hits give low values",0.948
same,normalized growth,"locus YHR205W, strain SCH9, hits give low values",0.946
same,normalized growth,"locus YIL147C, strain SLN1, hits give low values",0.968
same,normalized growth,"locus YJL095W, strain BCK1, hits give low values",0.936
same,normalized growth,"locus YJL128C, strain PBS2, hits give low values",0.938
same,normalized growth,"locus YJL157C, strain FAR1, hits give low values",0.947
same,normalized growth,"locus YJR016C, strain ILV3, hits give low values",0.978
same,normalized growth,"locus YJR066W, strain TOR1 (second series), hits give low values",0.909
same,normalized growth,"locus YJR066W, strain TOR1, hits give low values",0.921
same,normalized growth,"locus YKL048C, strain ELM1, hits give low values",0.988
same,normalized growth,"locus YKL067W, strain YNK1, hits give low values",0.933
same,normalized growth,"locus YKL101W, strain HSL1, hits give low values",0.951
same,normalized growth,"locus YKL193C, strain SDS22, hits give low values",0.967
same,normalized growth,"locus YKL203C, strain TOR2, hits give low values",0.989
same,normalized growth,"locus YLR113W, strain HOG1, hits give low values",0.854 (active)
same,normalized growth,"locus YLR133W, strain CKI1, hits give low values",0.947
same,normalized growth,"locus YLR403W, strain SFP1, hits give low values",0.927
same,normalized growth,"locus YML070W, strain DAK1, hits give low values",0.922
same,normalized growth,"locus YMR001C, strain CDC5, hits give low values",0.968
same,normalized growth,"locus YMR205C, strain PFK2 (second series), hits give low values",0.941
same,normalized growth,"locus YMR277W, strain FCP1, hits give low values",0.965
same,normalized growth,"locus YNL006W, strain LST8, hits give low values",0.981
same,normalized growth,"locus YNL020C, strain ARK1, hits give low values",0.973
same,normalized growth,"locus YNL161W, strain CBK1, hits give low values",0.969
same,normalized growth,"locus YNL183C, strain NPR1, hits give low values",0.896
same,normalized growth,"locus YNL207W, strain RIO2, hits give low values",0.971
same,normalized growth,"locus YNL222W, strain SSU72, hits give low values",0.975
same,normalized growth,"locus YNL307C, strain MCK1 (second series), hits give low values",0.96
same,normalized growth,"locus YOL078W, strain AVO1, hits give low values",0.974
same,normalized growth,"locus YOL136C, strain PFK27, hits give low values",0.916
same,normalized growth,"locus YOR061W, strain CKA2, hits give low values",0.923
same,normalized growth,"locus YOR119C, strain RIO1, hits give low values",0.964
same,normalized growth,"locus YOR231W, strain MKK1, hits give low values",0.906
same,normalized growth,"locus YOR329C, strain SCD5, hits give low values",0.966
same,normalized growth,"locus YPL031C, strain PHO85, hits give low values",0.946
same,normalized growth,"locus YPL153C, strain RAD53, hits give low values",0.956
same,normalized growth,"locus YPL204W, strain HRR25, hits give low values",0.931
same,normalized growth,"locus YPL209C, strain IPL1, hits give low values",0.975
same,normalized growth,"locus YPL256C, strain CLN2, hits give low values",0.881
same,normalized growth,"locus YPR025C, strain CCL1, hits give low values",0.968
same,normalized growth,"locus YPR106W, strain ISR1, hits give low values",0.961
same,normalized growth,"locus YPR111W, strain DBF20, hits give low values",0.964
same,normalized growth,"strain NNK1, hits give low values",0.96
same,normalized growth,"strain TSCII, hits give low values",0.995
N/C(=N/OC(=O)c1ccccc1)c1ccc(-c2csnn2)cc1,normalized growth,"locus YAL013W, strain DEP1, hits give low values",0.998
same,normalized growth,"locus YBR229C, strain ROT2, hits give low values",0.988
same,normalized growth,[1],0.984
same,normalized growth,"locus YDL134C, strain PPH21, hits give low values",1.01
same,normalized growth,"locus YDR150W, strain NUM1, hits give low values",0.965
same,normalized growth,"locus YEL061C, strain CIN8, hits give low values",0.991
same,normalized growth,"locus YGR078C, strain PAC10, hits give low values",1
same,normalized growth,[2],1.08
same,normalized growth,"locus YHR087W, strain rtc3, hits give low values",0.993
same,normalized growth,"locus YJL187C, strain SWE1, hits give low values",1.02
same,normalized growth,"locus YJR043C, strain POL32, hits give low values",1.01
same,normalized growth,"locus YJR075W, strain HOC1, hits give low values",1.02
same,normalized growth,"locus YLR039C, strain RIC1, hits give low values",1.03
same,normalized growth,"locus YLR058C, strain SHM2 (second series), hits give low values",1
same,normalized growth,"locus YLR085C, strain ARP6, hits give low values",1.01
same,normalized growth,"locus YLR262C, strain YPT6, hits give low values",1.01
same,normalized growth,"locus YML094W, strain GIM5, hits give low values",0.993
same,normalized growth,"locus YMR219W, strain ESC1, hits give low values",1
same,normalized growth,"locus YMR263W, strain SAP30, hits give low values",1.03
same,normalized growth,"locus YNL153C, strain GIM3, hits give low values",1
same,normalized growth,"locus YNL298W, strain CLA4 (second series), hits give low values",1.01
same,normalized growth,"locus YNL322C, strain KRE1, hits give low values",1.01
same,normalized growth,"locus YNR030W, strain Alg12, hits give low values",1
same,normalized growth,"locus YOL006C, strain TOP1, hits give low values",1.07
same,normalized growth,"locus YPL055C, strain LGE1, hits give low values",0.905
same,normalized growth,"locus YPL241C, strain CIN2, hits give low values",1
same,normalized growth,"locus YPR135W, strain CTF4, hits give low values",1.04
